# According to the supplement of paper PMC10037445:
# Several values for one entry are separate records, joined by “and”; a condition that tells them apart may be missing. Equal values may be shown once. In all, about 2,900 compounds were measured (“NF-kB SEAP reporter activity, fold change vs agonist alone”: median about 0.99, highest 2% from about 2.6 on). This excerpt belongs to a sample that is enriched for the highest values.
# Key:
# RAW-Dual [1] = assay: NF-kB SEAP reporter activity, fold change vs agonist alone; higher = enhanced NF-kB activity
# Procedure, shortened: (§1)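 Cytotoxic wells were those whose IncuCyte confluency was below 70% of agonist controls in both mask sets. The cells were RAW-Dual macrophages at 50,000 cells/well in DMEM on 384-well plates, dosed with 50 nL of library stock by pin tool, stimulated with a PRR agonist 1 h later, and kept at 37 °C, 5% CO2 for 20 hours. IRF and NF-κB reporter activity, as fold change over agonist-alone wells, came from supernatant read by QuantiLuc luminescence and QuantiBlue absorbance, respectively.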
# RAW-Dual [2] = assay: NF-kB SEAP reporter activity, fold change vs agonist alone; cytotoxicity flag (confluency mask): not cytotoxic; higher = enhanced NF-kB activity
# Procedure, shortened: as §1
# RAW-Dual [3] = assay: NF-kB SEAP reporter activity, fold change vs agonist alone; cytotoxicity flag (confluency mask): cytotoxic (confluency <70% of control); higher = enhanced NF-kB activity
# Procedure, shortened: as §1
# [4] = library stock concentration (final ~1000-fold dilution): 10 mM, cytotoxicity flag (confluency mask): not cytotoxic, agonist: Imiquimod (TLR7) […]
# [5] = library stock concentration (final ~1000-fold dilution): 10 mM, cytotoxicity flag (confluency mask): not cytotoxic, agonist: MPLA (TLR4) […]
# [6] = agonist: ODN 1826 (TLR9) 0.5 ug/mL
# [7] = agonist: Pam2CSK4 (TLR2/6) 0.1 ug/mL
# [8] = agonist: Pam3CSK4 (TLR2/1) 0.1 ug/mL
smiles,measurement,setting,value
CCCS(=O)(=O)Nc1ccc(F)c(C(=O)c2c[nH]c3ncc(-c4ccc(Cl)cc4)cc23)c1F,NF-kB SEAP reporter activity,RAW-Dual [1]; [4],1.1
same,NF-kB SEAP reporter activity,RAW-Dual [1]; [5],1.3
CCCS(=O)(=O)Nc1ccc(F)c(C(=O)c2c[nH]c3ncc(-c4ccc(Cl)cc4)cc23)c1F (library stock concentration (final ~1000-fold dilution): 10 mM),NF-kB SEAP reporter activity,RAW-Dual [2]; agonist: LPS (TLR4) 0.1 ug/mL,0.99
same,NF-kB SEAP reporter activity,RAW-Dual [2]; [6],0.941
same,NF-kB SEAP reporter activity,RAW-Dual [2]; [7],0.4
same,NF-kB SEAP reporter activity,RAW-Dual [2]; [8],0.411
CCNC(=O)Nc1ccc(-c2nc3c(c(N4CCOCC4C)n2)CCN(C2COC2)C3)cc1 (stereo not drawn),NF-kB SEAP reporter activity,RAW-Dual [1]; [4],0.771
same,NF-kB SEAP reporter activity,RAW-Dual [1]; [5],1.23
COc1ccc(F)c(F)c1C(=O)c1cnc(NC2CCN(S(C)(=O)=O)CC2)nc1N,NF-kB SEAP reporter activity,RAW-Dual [1]; [4],0.977
same,NF-kB SEAP reporter activity,RAW-Dual [1]; [5],0.905
O=C(c1c(F)ccc(NS(=O)(=O)N2CCC(F)C2)c1F)c1c[nH]c2ncc(-c3cnc(C4CC4)nc3)cc12 (stereo not drawn),NF-kB SEAP reporter activity,RAW-Dual [1]; [4],1.12
same,NF-kB SEAP reporter activity,RAW-Dual [1]; [5],1.52
CCN(C)S(=O)(=O)Nc1ccc(F)c(C(=O)c2c[nH]c3ncc(-c4cnc(C5CC5)nc4)cc23)c1F (library stock concentration (final ~1000-fold dilution): 10 mM),NF-kB SEAP reporter activity,RAW-Dual [2]; agonist: LPS (TLR4) 0.1 ug/mL,3.3
same,NF-kB SEAP reporter activity,RAW-Dual [2]; [6],1.55
same,NF-kB SEAP reporter activity,RAW-Dual [2]; [7],0.469
same,NF-kB SEAP reporter activity,RAW-Dual [2]; [8],0.764
CCCS(=O)(=O)Nc1ccc(F)c(C(=O)c2c[nH]c3ncc(Cl)cc23)c1F (library stock concentration (final ~1000-fold dilution): 10 mM),NF-kB SEAP reporter activity,RAW-Dual [2]; agonist: LPS (TLR4) 0.1 ug/mL,1.48
same,NF-kB SEAP reporter activity,RAW-Dual [2]; [6],0.781
same,NF-kB SEAP reporter activity,RAW-Dual [2]; [7],0.389
same,NF-kB SEAP reporter activity,RAW-Dual [2]; [8],0.505
COc1ccc(F)c(F)c1C(=O)c1cnc(NC2CCN(S(C)(=O)=O)CC2)nc1N (library stock concentration (final ~1000-fold dilution): 10 mM),NF-kB SEAP reporter activity,RAW-Dual [2]; agonist: LPS (TLR4) 0.1 ug/mL,0.194
same,NF-kB SEAP reporter activity,RAW-Dual [2]; [6],0.985
same,NF-kB SEAP reporter activity,RAW-Dual [2]; [7],0.0957
same,NF-kB SEAP reporter activity,RAW-Dual [2]; [8],1.16
O=C(O)c1ccc(-c2c[nH]c3ncc(-c4ccccc4)cc23)cc1C1CCCC1,NF-kB SEAP reporter activity,RAW-Dual [1]; [4],0.374
same,NF-kB SEAP reporter activity,RAW-Dual [1]; [5],1.16
O=C(c1c(F)ccc(NS(=O)(=O)N2CCC(F)C2)c1F)c1c[nH]c2ncc(-c3cnc(C4CC4)nc3)cc12 (stereo not drawn) (library stock concentration (final ~1000-fold dilution): 10 mM),NF-kB SEAP reporter activity,RAW-Dual [2]; agonist: LPS (TLR4) 0.1 ug/mL,3.62
same,NF-kB SEAP reporter activity,RAW-Dual [2]; [6],1.42
same,NF-kB SEAP reporter activity,RAW-Dual [2]; [7],0.526
same,NF-kB SEAP reporter activity,RAW-Dual [2]; [8],0.5
CCCS(=O)(=O)Nc1ccc(F)c(C(=O)c2c[nH]c3ncc(Cl)cc23)c1F,NF-kB SEAP reporter activity,RAW-Dual [1]; [4],0.891
same,NF-kB SEAP reporter activity,RAW-Dual [1]; [5],1.34
CCN(C)S(=O)(=O)Nc1ccc(F)c(C(=O)c2c[nH]c3ncc(-c4cnc(C5CC5)nc4)cc23)c1F,NF-kB SEAP reporter activity,RAW-Dual [1]; [4],1.24
same,NF-kB SEAP reporter activity,RAW-Dual [1]; [5],1.62
O=C(O)c1ccc(-c2c[nH]c3ncc(-c4ccccc4)cc23)cc1C1CCCC1 (library stock concentration (final ~1000-fold dilution): 10 mM),NF-kB SEAP reporter activity,RAW-Dual [2]; agonist: LPS (TLR4) 0.1 ug/mL,1.15
same,NF-kB SEAP reporter activity,RAW-Dual [2]; [6],0.388
same,NF-kB SEAP reporter activity,RAW-Dual [2]; [7],0.646
same,NF-kB SEAP reporter activity,RAW-Dual [2]; [8],0.497
CCNC(=O)Nc1ccc(-c2nc3c(c(N4CCOCC4C)n2)CCN(C2COC2)C3)cc1 (stereo not drawn) (library stock concentration (final ~1000-fold dilution): 10 mM),NF-kB SEAP reporter activity,RAW-Dual [2]; agonist: LPS (TLR4) 0.1 ug/mL,0.974
same,NF-kB SEAP reporter activity,RAW-Dual [2]; [6],0.705
same,NF-kB SEAP reporter activity,RAW-Dual [2]; [7],0.395
same,NF-kB SEAP reporter activity,RAW-Dual [2]; [8],0.411
Cc1nc(NC(=O)N2CCCC2C(N)=O)sc1-c1csc(C(C)(C)C)n1 (stereo not drawn) (library stock concentration (final ~1000-fold dilution): 10 mM),NF-kB SEAP reporter activity,RAW-Dual [2]; agonist: LPS (TLR4) 0.1 ug/mL,0.881
same,NF-kB SEAP reporter activity,RAW-Dual [2]; [6],1.41
same,NF-kB SEAP reporter activity,RAW-Dual [2]; [7],1.32
same,NF-kB SEAP reporter activity,RAW-Dual [2]; [8],1
Cc1nc(NC(=O)N2CCCC2C(N)=O)sc1-c1csc(C(C)(C)C)n1 (stereo not drawn),NF-kB SEAP reporter activity,RAW-Dual [1]; [4],1.01
same,NF-kB SEAP reporter activity,RAW-Dual [1]; [5],0.941
CC(C)N(CCCNC(=O)Nc1ccc(C(C)(C)C)cc1)CC1OC(n2ccc3c(N)ncnc32)C(O)C1O (stereo not drawn),NF-kB SEAP reporter activity,RAW-Dual [1]; [4],1.02
same,NF-kB SEAP reporter activity,RAW-Dual [1]; [5],0.984
CC(C)N(CCCNC(=O)Nc1ccc(C(C)(C)C)cc1)CC1OC(n2ccc3c(N)ncnc32)C(O)C1O (stereo not drawn) (library stock concentration (final ~1000-fold dilution): 10 mM),NF-kB SEAP reporter activity,RAW-Dual [2]; agonist: LPS (TLR4) 0.1 ug/mL,0.953
same,NF-kB SEAP reporter activity,RAW-Dual [2]; [6],1.05
same,NF-kB SEAP reporter activity,RAW-Dual [2]; [7],0.991
same,NF-kB SEAP reporter activity,RAW-Dual [2]; [8],1.14
C=C(C)C1CCC2(C(=O)O)CCC3(C)C(CCC4C5(C)CCC(O)C(C)(C)C5CCC43C)C12 (stereo not drawn),NF-kB SEAP reporter activity,RAW-Dual [1]; [4],1.04
same,NF-kB SEAP reporter activity,RAW-Dual [1]; [5],1.1
C=C(C)C1CCC2(C(=O)O)CCC3(C)C(CCC4C5(C)CCC(O)C(C)(C)C5CCC43C)C12 (stereo not drawn) (library stock concentration (final ~1000-fold dilution): 10 mM),NF-kB SEAP reporter activity,RAW-Dual [2]; agonist: LPS (TLR4) 0.1 ug/mL,1.45
same,NF-kB SEAP reporter activity,RAW-Dual [2]; [6],0.913
same,NF-kB SEAP reporter activity,RAW-Dual [2]; [7],0.832
same,NF-kB SEAP reporter activity,RAW-Dual [2]; [8],1.14
CN1CCc2cc(Nc3ncc(C4CC4)c(NCCCNC(=O)C4CCC4)n3)ccc2C1 (library stock concentration (final ~1000-fold dilution): 10 mM),NF-kB SEAP reporter activity,RAW-Dual [3]; agonist: LPS (TLR4) 0.1 ug/mL,0.23
same,NF-kB SEAP reporter activity,RAW-Dual [3]; [6],0.207
same,NF-kB SEAP reporter activity,RAW-Dual [3]; [7],0.0969
same,NF-kB SEAP reporter activity,RAW-Dual [3]; [8],0.211
O=C(NCCCNc1nc(Nc2cccc(CN3CCOCC3)c2)ncc1C1CC1)C1CCC1 (library stock concentration (final ~1000-fold dilution): 10 mM),NF-kB SEAP reporter activity,RAW-Dual [2]; agonist: LPS (TLR4) 0.1 ug/mL,2.49 and 3.77
same,NF-kB SEAP reporter activity,RAW-Dual [2]; [6],0.595 and 0.333
same,NF-kB SEAP reporter activity,RAW-Dual [2]; [7],2.26 and 2.33
same,NF-kB SEAP reporter activity,RAW-Dual [2]; [8],4.25 and 3.71
O=C(NCCCNc1nc(Nc2cccc(NC(=O)N3CCCC3)c2)ncc1I)c1cccs1 (library stock concentration (final ~1000-fold dilution): 10 mM),NF-kB SEAP reporter activity,RAW-Dual [3]; agonist: LPS (TLR4) 0.1 ug/mL,0.329 and 0.35
same,NF-kB SEAP reporter activity,RAW-Dual [3]; [6],0.729 and 1.48
same,NF-kB SEAP reporter activity,RAW-Dual [3]; [7],0.0917 and 0.128
same,NF-kB SEAP reporter activity,RAW-Dual [3]; [8],0.252 and 0.376
CN1CCc2cc(Nc3ncc(C4CC4)c(NCCCNC(=O)C4CCC4)n3)ccc2C1,NF-kB SEAP reporter activity,"RAW-Dual [1]; library stock concentration (final ~1000-fold dilution): 10 mM, cytotoxicity flag (confluency mask): cytotoxic (confluency <70% of control), agonist: Imiquimod (TLR7) […]",0.243
same,NF-kB SEAP reporter activity,"RAW-Dual [1]; library stock concentration (final ~1000-fold dilution): 10 mM, cytotoxicity flag (confluency mask): cytotoxic (confluency <70% of control), agonist: MPLA (TLR4) […]",0.288
CC(C)(C)c1[nH]cnc1C=c1[nH]c(=O)c(=Cc2ccccc2)[nH]c1=O,NF-kB SEAP reporter activity,RAW-Dual [1]; [4],2.47
same,NF-kB SEAP reporter activity,RAW-Dual [1]; [5],2.5
CC(C)(C)c1[nH]cnc1C=c1[nH]c(=O)c(=Cc2ccccc2)[nH]c1=O (library stock concentration (final ~1000-fold dilution): 10 mM),NF-kB SEAP reporter activity,RAW-Dual [2]; agonist: LPS (TLR4) 0.1 ug/mL,6.1
same,NF-kB SEAP reporter activity,RAW-Dual [2]; [6],3.37
same,NF-kB SEAP reporter activity,RAW-Dual [2]; [7],2.02
same,NF-kB SEAP reporter activity,RAW-Dual [2]; [8],2.3
O=c1[nH]cnc2ccccc12,NF-kB SEAP reporter activity,RAW-Dual [1]; [4],0.847
same,NF-kB SEAP reporter activity,RAW-Dual [1]; [5],0.983
O=c1[nH]cnc2ccccc12 (library stock concentration (final ~1000-fold dilution): 10 mM),NF-kB SEAP reporter activity,RAW-Dual [2]; agonist: LPS (TLR4) 0.1 ug/mL,1.14
same,NF-kB SEAP reporter activity,RAW-Dual [2]; [6],0.991
same,NF-kB SEAP reporter activity,RAW-Dual [2]; [7],1.05
same,NF-kB SEAP reporter activity,RAW-Dual [2]; [8],1.08
O=C(Nc1ccc(O)c(C(=O)O)c1)c1cccc(NC(=O)c2ccco2)c1,NF-kB SEAP reporter activity,RAW-Dual [1]; [4],0.942
same,NF-kB SEAP reporter activity,RAW-Dual [1]; [5],0.969
O=C(Nc1ccc(O)c(C(=O)O)c1)c1cccc(NC(=O)c2ccco2)c1 (library stock concentration (final ~1000-fold dilution): 10 mM),NF-kB SEAP reporter activity,RAW-Dual [2]; agonist: LPS (TLR4) 0.1 ug/mL,0.971
same,NF-kB SEAP reporter activity,RAW-Dual [2]; [6],0.895
same,NF-kB SEAP reporter activity,RAW-Dual [2]; [7],1.05
same,NF-kB SEAP reporter activity,RAW-Dual [2]; [8],1.06
Cl.Cl.c1cc(-c2nc3ccc(OCCCN4CCCC4)cc3o2)ccc1OCCCN1CCCC1 (library stock concentration (final ~1000-fold dilution): 1 mM),NF-kB SEAP reporter activity,RAW-Dual [2]; agonist: LPS (TLR4) 0.1 ug/mL,0.935
same,NF-kB SEAP reporter activity,RAW-Dual [2]; [6],0.224
same,NF-kB SEAP reporter activity,RAW-Dual [2]; [7],1.11
same,NF-kB SEAP reporter activity,RAW-Dual [2]; [8],1.06
Cl.Cl.c1cc(-c2nc3ccc(OCCCN4CCCC4)cc3o2)ccc1OCCCN1CCCC1,NF-kB SEAP reporter activity,"RAW-Dual [1]; library stock concentration (final ~1000-fold dilution): 1 mM, cytotoxicity flag (confluency mask): not cytotoxic, agonist: Imiquimod (TLR7) […]",1.27
same,NF-kB SEAP reporter activity,"RAW-Dual [1]; library stock concentration (final ~1000-fold dilution): 1 mM, cytotoxicity flag (confluency mask): not cytotoxic, agonist: MPLA (TLR4) […]",1.08
